Source: PubChem BioAssay (NCI)
Compounds without any hit were thinned out: in the full panel of roughly 83,000, 20% have a hit.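 A percent growth of 40 corresponds to 60% growth inhibition; 0 means no net growth; -100 means all cells died. Active threshold: below 10.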 A number with no mark means an inactive call. Active and inactive are the calls of the source.

How the values were obtained:
Experiment in all cases: NCI-60 one-dose screen, 48 h (100 = growth as untreated, 0 = no growth, -100 = all killed)
Details in all cases: 10 µM unless noted
[1] = system: NCI-H23 lung
[2] = system: NCI-H226 lung
[3] = system: NCI-H322M lung
[4] = system: HOP-62 NSCLC
[5] = system: NCI-H460 lung
[6] = system: HOP-92 NSCLC
[7] = system: NCI-H522 lung
[8] = system: A549/ATCC NSCLC
[9] = system: 786-0 renal
[10] = system: COLO 205 colon

Compound	growth [1]	growth [2]	growth [3]	growth [4]	growth [5]	growth [6]	growth [7]	growth [8]	growth [9]	growth [10]
C[C@H]1[C@H](C)CC[C@]2(C(=O)O)CC[C@]3(C)C(=CC[C@@H]4[C@@]5(C)C/C(=C/c6ccco6)C(=O)C(C)(C)[C@@H]5CC[C@]43C)[C@H]12	-81.1% [100 µM] (active)	-52.3% [100 µM] (active)	-73.4% [100 µM] (active)	-75.7% [100 µM] (active)	-55.6% [100 µM] (active)	-87.7% [100 µM] (active)	-82.7% [100 µM] (active)	-52.5% [100 µM] (active)	-40.3% [100 µM] (active)	-60.9% [100 µM] (active)
C=C(C)[C@@H]1CC[C@]2(C(=O)N3CCN(C)CC3)CC[C@]3(C)[C@H](CC[C@@H]4[C@@]5(C)C/C(=C/c6ccncc6)[C@H](O)C(C)(C)[C@@H]5CC[C@]43C)[C@@H]12	4.32% [100 µM] (active)	-51% [100 µM] (active)	-27% [100 µM] (active)	-38.6% [100 µM] (active)	-67.4% [100 µM] (active)	-39.3% [100 µM] (active)	-46.3% [100 µM] (active)	16.2% [100 µM]	-90.8% [100 µM] (active)	-74.8% [100 µM] (active)
CC1=CC[C@@H]2C(C)(C)[C@@H](O)CC[C@@]2(C)[C@@H]1COc1ccc2ccc(=O)oc2c1	74.7%	38.2%	91.1%	67.2%	88.6%	51.3%	25.9%	43%	92.9%	55.3%
Cc1nc(Cl)c2c(n1)N(C)c1ccc(Cl)cc1C(C)C2 (stereo not given)	92.5%	87.7%	97.1%	90.4%	92.3%	66%	77.8%	84.6%	90%	97.3%
CCOC(=O)c1c[nH]c2cc(OCC3CC3)c(OCC3CC3)cc2c1=O	110%	106%	100%	109%	103%	116%	95.5%	109%	120%	113%
CCCCC(CCCCCC(CCCC)C1NC(C)Cc2cc(OC)c(OC)cc21)C1NC(C)Cc2cc(OC)c(OC)cc21 (stereo not given)	-81.4% (active)	-77.8% (active)	-39.4% (active)	-97.2% (active)	-73.8% (active)	-57.8% (active)	-87.7% (active)	-80.9% (active)	-98.4% (active)	-96.9% (active)
CCCCCCCCCCCCCC[n+]1cccc(C(N)=O)c1	13.9%	13.8%	16.8%	17.1%	14.8%	-26.8% (active)	-35.3% (active)	69.5%	-40% (active)	-66.8% (active)
O=C(N/N=C/c1ccc([N+](=O)[O-])cc1)c1ccc(Br)o1	95.5%	100%	129%	119%	105%	101%	88.5%	92.7%	91.7%	116%
N=C(N)c1ccc(-c2ccc(-c3ccc(-c4cccs4)s3)s2)cc1F	93.2%	95.7%	26%	100%	13%	94.8%	100%	15.1%	99.5%	101%
CCN(CC)c1ccc2cc(NC(=O)OCCNC(=O)CCNC(=O)[C@H](CC(C)C)NC(=O)C(C)(C)NC(=O)C(C)(C)NC(=O)[C@H](CC(C)C)NC(=O)CCNC(=O)C(C)(C)NC(=O)[C@H](CC(C)C)NC(=O)CCNC(=O)[C@@](C)(CC)NC(=O)[C@H](C)NC(=O)CCNC(=O)C(C)(C)NC(=O)[C@H](C)NC(=O)[C@@H]3CCCN3C(=O)[C@@](C)(CC)NC(=O)[C@H](Cc3ccccc3)NC(=O)C3CCCN3C(=O)C(C)(C)NC(=O)C3CCCN3C(=O)C(C)(C)NC(C)=O)c(=O)oc2c1 (stereo not given in full)	-85.9% (active)	-65.9% (active)	-80.3% (active)	-86.7% (active)	-76.9% (active)	-95.8% (active)	-82.3% (active)	-76% (active)	-94.8% (active)	-81.1% (active)
Nc1nc(Nc2ccccc2)c2ncn(Cc3cc4c(cc3Br)OCO4)c2n1	23.2%	29.4%	30.2%	11.3%	5.33% (active)	40%	-40.5% (active)	13.5%	20.3%	-38.3% (active)
CN(C)CCOc1ccc(/C(=C(/CCCl)c2ccccc2)c2ccccc2)cc1	28.5%	59.1%	37.1%	-18.8% (active)	-73.3% (active)	-4.94% (active)	10.8%	26.4%	-28.5% (active)	-93.6% (active)
O=C(Nc1cc(F)cc2cccnc12)c1cnc(N2CCNCC2)cn1	83.4%	100%	69.3%	85.2%	80.6%	49.1%	54.5%	88.1%	89.1%	13.9%
O=C(N/N=C/c1c(Cl)cccc1Cl)c1cccc(Nc2ccnc(C(F)(F)F)c2)c1	89.7%	78.7%	108%	86.6%	82.1%	60.5%	87%	107%	81.9%	89.4%
CCN1c2ccccc2C(Cl)(c2ccc(N(C)C)cc2)c2ccccc21	33.8%	88.2%	116%	73.6%	66%	59.6%	64.2%	82.9%	75.8%	75.5%
CC(C)=CC/C=C(/C)[C@H]1CC[C@]2(C)[C@@H]1CC[C@@H]1[C@@]3(C)CCCNC(C)(C)[C@@H]3CC[C@]12C	-61.7% [100 µM] (active)	-49.5% [100 µM] (active)	-99.4% [100 µM] (active)	-48.3% [100 µM] (active)	-74.2% [100 µM] (active)	-56.6% [100 µM] (active)	-59.3% [100 µM] (active)	-51.8% [100 µM] (active)	-56.2% [100 µM] (active)	-62.4% [100 µM] (active)
Cc1ccc(N)c(O)c1	86.2%	97.5%	91%	91.7%	100%	68.1%	73.8%	85.4%	90.8%	132%
c1ccc2c(c1)CN(CCCN1CCOCC1)C2	99.6%	96.2%	99.7%	103%	103%	126%	98.3%	96.8%	102%	108%
CC1(C)C(=NO)C(C)(C)C1=NO	111%	103%	99.6%	117%	105%	88.7%	94.1%	103%	110%	116%
CCN=C1C=CC(=C(c2ccc(N(CC)CC)cc2)c2ccc(N(CC)CC)cc2)c2ccccc21	-53.5% (active)	-58.3% (active)	-38.9% (active)	-71.8% (active)	-72% (active)	-72.8% (active)	-65.5% (active)	-59.8% (active)	-64.3% (active)	-90.7% (active)
Nc1nc(Nc2ccccc2)c2ncn(Cc3ccc4c(c3)OCO4)c2n1	62.8%	75.1%	58.1%	40.8%	15.9%	63.9%	43.8%	42%	54.8%	47%
COc1cc2c(cc1OC(C)=O)C(=O)CCCC2	93.6%	98.1%	89.9%	75.4%	105%	79%	78%	85.8%	86.9%	135%
COc1ncc(-c2ccc3nccc(C#CCCCCC(=O)NO)c3c2)cc1NS(=O)(=O)c1ccc(F)cc1F	29.6%	9.85% (active)	7.5% (active)	4.48% (active)	6.53% (active)	-27.7% (active)	-21.7% (active)	-12.7% (active)	-14.5% (active)	-44.5% (active)
CCOC(=O)c1nn(C2CCCCO2)c2ccc(NC(=O)CN3CCOCC3)cc12 (stereo not given)	99.7%	106%	95.7%	100%	101%	108%	106%	106%	98.3%	118%
C=CCCCCCCCCC(=O)OC(C)C	98.4%	102%	94%	97.5%	100%	82.3%	91.7%	99.2%	104%	105%
